ELG1 repair inh – blocks ELG1-dependent DNA repair in HEK293T cells; HEK293T ELG1-luciferase reporter, luminescence, 16 h; DNA damage induced by 5-fluorouridine; Potency, µM (doses to about 46.1 µM), inactives show at the top dose activity change, negative = inhibition, actives largely listed as inhibitors; actives 2.3% (n = 330,000); AID 504467; further: potency means the concentration at half of the fitted maximal effect; nearly all actives have a fitted effect of over 55% in size
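Reporter activity after DNA damage by 5-fluorouridine is monitored. Compound-treated cells incubate 16 hr at 37 °C, then ONE-Glo is added for 30 min before luminescence reading.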
RORg inh – ROR gamma (mouse) transcription inhibition; P51450; Drosophila S2 Gal4-RORgamma UAS-luciferase reporter, 20 h; Potency, µM (highest dose often 53.6 µM), for the others: at the top dose activity change, negative = inhibition, most hits filed as inhibitors; actives 5.4% (n = 310,000); further: potency means the concentration at half of the fitted maximal effect; nearly all actives have a fitted effect of over 60% in size
Target sequence (P51450 whole entry, looked up, the tested form may be a part): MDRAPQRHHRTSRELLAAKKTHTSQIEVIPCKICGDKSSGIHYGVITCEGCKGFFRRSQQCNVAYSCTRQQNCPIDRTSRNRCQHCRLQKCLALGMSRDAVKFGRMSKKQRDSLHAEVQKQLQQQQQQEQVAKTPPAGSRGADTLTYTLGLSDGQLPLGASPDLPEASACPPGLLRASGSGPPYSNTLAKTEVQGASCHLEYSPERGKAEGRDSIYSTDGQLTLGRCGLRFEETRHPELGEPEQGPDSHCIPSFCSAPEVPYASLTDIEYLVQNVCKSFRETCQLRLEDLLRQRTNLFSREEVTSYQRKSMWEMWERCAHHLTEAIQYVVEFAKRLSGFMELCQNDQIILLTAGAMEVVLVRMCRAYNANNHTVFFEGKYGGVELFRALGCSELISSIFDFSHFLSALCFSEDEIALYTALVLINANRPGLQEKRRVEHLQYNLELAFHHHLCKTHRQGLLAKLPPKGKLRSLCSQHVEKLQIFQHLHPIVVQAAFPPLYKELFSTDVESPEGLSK
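Drosophila S2 cells stably expressing Gal4-DBD/mouse RORγ fusion under metallothionein promoter plus UAS-luciferase; compound 1 h, then 700 uM CuSO4 induction for 20 h at ambient temperature; inhibition read as reduced luminescence.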
TDP1 cell noCPT – qHTS for Inhibitors of human tyrosyl-DNA phosphodiesterase 1 (TDP1): qHTS in cells in absence of CPT; actives 15% (n = 420,000); DT40 Tdp1-/- hTDP1 cells, no CPT, ATP luminescence, 48 h; AID 686978, 2013; Potency, µM (series often up to 46.2 µM), inactives show at the top dose activity change, negative = growth inhibition, most hits filed as inhibitors; further: potency means the concentration at half of the fitted maximal effect; nearly all actives have a fitted effect of over 55% in size
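Cells were dispensed at 400 per well, compounds added by pin tool, plates incubated ≥48 hr at 37 °C, then CellTiter-Glo added for 30 min at room temperature before luminescence reading. Line: DT40 Tdp1-/- complemented with hTDP1; camptothecin omitted.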
VP16 counter – inhibits Gal4-VP16 luciferase reporter, ROR gamma counter-screen; Drosophila S2 Gal4-VP16 UAS-luciferase, luminescence, 20 h; Potency, µM (highest dose often 53.6 µM), without a hit: at the top dose activity, negative = inhibition, hits mostly inhibitors; actives 3.5% (n = 310,000); AID 2546;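 further: Gal4-VP16 expression switched on by copper sulfate through the metallothionein promoter; potency means the concentration at half of the fitted maximal effect; nearly all actives have a fitted effect of over 50% in size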
TDP1 cell CPT – DT40-hTDP1 cell growth loss with CPT; chicken DT40 Tdp1-/-;hTDP1 cells + 20 nM CPT, ATP luminescence, 48 h; Potency, µM (series often up to 46.2 µM), without a hit: top-dose activity change, negative = growth inhibition, hits mostly inhibitors; actives 12% (n = 420,000); AID 686979; further: potency means the concentration at half of the fitted maximal effect; nearly all actives have a fitted effect of over 55% in size
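Cell growth measured by CellTiter-Glo luminescence after a minimum 48 h, 37 C compound exposure with 20 nM CPT in Tdp1-knockout DT40 cells stably expressing hTDP1, seeded 400/well; qHTS titration format.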
IL-1B inflam inh – blocks inflammasome-driven IL-1 beta release | AID 743279 | actives 4.7% (n = 360,000) | activity change, % at 57.5 µM | THP-1 LPS/ATP IL-1B secretion, AlphaLISA, 16 h; stronger effect = lower value; in the data active means activity change below about -50%; inconclusive means mostly about -30% to -49%
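Secreted IL-1B measured by AlphaLISA bead assay after 16 h compound exposure of THP-1 cells; compounds (final up to 57.5 uM) added 1 h before LPS (250 ng/mL) and ATP (1.25 mM) stimulation; lower signal means less secretion.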
The depositor's hits bear a star; ? = inconclusive; nt = not tested or not shown; ! = a repeat was not active; [ ] = dose if it differs, or a comment. A selection: hits, their analogues and other compounds. The true share with any hit is near 21%. Unless noted, the call rests on the fitted dose curve; in most records, active means well fitted curve in the direction sought with a large enough effect; inconclusive means small, poorly fitted or top-dose-only effect, or another doubt; inactive means no such curve, though single readings can be large; an effect the other way counts as inactive or inconclusive. On the % scale 0 is the no-effect control and ±100 the full control effect.

SMILES	ELG1 repair inh	RORg inh	TDP1 cell noCPT	VP16 counter	TDP1 cell CPT	IL-1B inflam inh
Cc1ccnc(NC(=O)c2cccc(NC(=O)CC3SC(N4CCCCC4)=NC3=O)c2)c1 (stereo not given)	?	nt	?	nt	?	-30
CC1CC2C3CCC4=CC(=O)C=C[C@@]4(C)[C@]3(F)C(O)C[C@]2(C)[C@]1(O)C(=O)CO (stereo not given in full)	nt	-12%	-27%	5%	?	nt
Cc1cc(C)n(C(=O)Cn2nc(C(F)F)cc2C)n1	-3%	21%	-5%	4%	5%	-8
NC(=O)CC(NC(=O)c1cccc(Br)c1)c1ccc(N2CCC(N3CCCCC3)CC2)c([N+](=O)[O-])c1 (stereo not given)	0%	-15%	-2%	0%	-6%	-5
CCCOc1ccc(Oc2ccc(S(=O)(=O)N3CCN(C)CC3)cn2)cc1	?	nt	?	nt	-26%	-7
O=S(=O)(c1ccccc1)N1CCC[C@@]2(CCN(c3cccc(-c4ccccc4)c3)C2)C1	nt	6%	?	-1%	?	nt
Cc1cccc(OCCn2c(SCC(N)=O)nc3ccccc32)c1	nt	nt	21µM*	nt	?	nt
NCC(=O)N[C@@H](CCCN=C(N)N)C(=O)NCC(=O)N[C@@H](CCC(=O)O)C(=O)N[C@@H](CO)C(=O)O	nt	-3%	nt	-9%	nt	nt
S=C(NN=Cc1ccc2c(c1)OCO2)NN=Cc1ccc2c(c1)OCO2	nt	nt	23µM*	nt	23µM*	3
C=C1C=C(C)n2ncc(C(=O)NCCCCCC)c2N1	nt	nt	?	nt	-2%	nt
CC(C)(C)NC(=O)CC1C[C@H](C(=O)N2CCCCC2)[C@@]2(CCc3ccccc3)c3[nH]c4ccccc4c3CCN2C1=O (stereo not given in full)	13%	nt	-17%	nt	-2%	-12
CC1CCC(NC(=O)C2CCN(c3c4c(nc5ncnn35)CCC4)CC2)CC1 (stereo not given)	19%	?	16µM*	-2%	?	40
O=C(N1CCN(c2ccccn2)CC1)C(Cl)(Cl)Cl	?	?	-17%	-7%	5%	15
CCC(=O)NC(=S)Nc1cccc(NC(=O)c2ccco2)c1	-3%	-17%	-24%	2%	1%	6
COc1cccc(NC(=O)c2cc(CN3CCOCC3)on2)c1	nt	nt	10%	nt	17%	nt
Cc1ccc(C(=O)NCCSCc2ccccc2)cc1[N+](=O)[O-]	7%	33%	?	0%	?	-7
CCC(=O)NC(=S)Nc1cccc(Cl)c1N1CCCCC1	9%	4.5µM*	11µM*	5µM*	11µM*	52
COc1ccc(OC)c(-c2nnc(SCC(=O)N3CCCc4ccccc43)o2)c1	?	-1%	?	-3%	?	-9
CC1Sc2ccc(S(=O)(=O)N3CCC(C(=O)NCc4ccc(Cl)cc4)CC3)cc2NC1=O (stereo not given)	?	?	15µM*	?	16µM*	-20
CC(=O)c1ccc(N2CCN(c3nc4c(S(=O)(=O)c5ccc(C)c(C)c5)nnn4c4ccc(Cl)cc34)CC2)cc1	nt	nt	0%	nt	0%	nt
COc1ccc(OCCN(C)C(=O)c2cccc(S(=O)(=O)N(C)c3ccccc3)c2)cc1	?	nt	18µM*	nt	12µM*	?
COc1cc(NS(=O)(=O)c2ccc(C)c(C)c2)c(OC)cc1Cl	?	8%	?	4%	18µM*	8
Nc1nnc(CCS(=O)(=O)c2ccc(Br)cc2)s1	3%	10%	3%	2%	2%	30
Cc1nc(-c2ccc(C(=O)Nc3cccc(Br)c3)cc2)cs1	?	-36%	21µM*	-22%	?	-25
O=C(Nc1cc([N+](=O)[O-])ccc1F)C1CCN(S(=O)(=O)c2cccs2)CC1	-21%	nt	?	nt	?	-20
SMILES	ELG1 repair inh	RORg inh	TDP1 cell noCPT	VP16 counter	TDP1 cell CPT	IL-1B inflam inh
O=C(C1CC(=O)N(c2ccc3c(c2)OCCO3)C1)N1CCN(c2cccc(C(F)(F)F)c2)CC1 (stereo not given)	?	nt	23µM*	nt	?	-13
CC12CCC(C)(O1)C1C(=O)N(c3nccs3)C(=O)C12 (stereo not given)	nt	nt	2%	nt	13%	41
Cc1ccccc1Cn1ccc(NC(=O)c2cc3ncc(Br)cn3n2)n1	?	0%	3%	3%	7%	3
CCOc1ccc(/C=C2/Sc3ccc(C(=O)NCC4CCCO4)cc3N(C)C2=O)cc1OC (stereo not given)	18µM*	16%	?	-2%	?	-9
CCCNc1nc2ccccc2c(=O)[nH]1	4%	6%	21µM*	0%	12µM*	-69*
COc1ccc2c(c1)c1c(c(=O)n(-c3cccc(Cl)c3)c(=O)n1C)n2C	nt	nt	-8%	nt	-5%	nt
O=C(c1ccco1)N1CCC[C@@]2(CCN(c3ncccn3)C2)C1	nt	-16%	-2%	-6%	-3%	nt
CC(C)[C@@H]1CC[C@@H](C)CC1=O	nt	nt	-17%	nt	-15%	nt
O=C(Oc1ccccc1)c1cccc2cccc(C(=O)Oc3ccccc3)c12	0%	29%	21µM*	-8%	?	13
Cc1cc(C)n(CCc2nc(-c3ccc(C)o3)cs2)n1	17%	?	16µM*	11µM*	?	17
Clc1ccccc1-c1nc(NCc2cccnc2)c2ccccc2n1	nt	-31%	-9%	-1%	-2%	nt
CCN(CC)C(=O)C1=C(C)N(Cc2ccc(C(C)(C)C)cc2)C(=O)C(CC(=O)NCc2ccco2)C1 (stereo not given)	nt	nt	23µM*	nt	?	?
CCc1noc(-c2ccc(N3CCCCC3)c([N+](=O)[O-])c2)n1	nt	nt	5%	nt	?	nt
Cc1ccc(-c2nc(-c3cc4cccc(OCc5ccccc5F)c4oc3=O)no2)cc1	nt	nt	-10%	nt	-9%	nt
CCc1ccc2[nH]c(=O)c(CN(Cc3cccnc3)Cc3nnnn3Cc3ccccc3)cc2c1	nt	nt	20µM*	nt	11µM*	nt
Cc1ccccc1NC(=O)CSc1cn[nH]n1	8%	-4%	3%	-3%	7%	-2
CCN(CC(=O)Nc1ccc(NC(C)=O)cc1)C(=O)c1cc(S(=O)(=O)N2CCCCCC2)ccc1OC	?	nt	-11%	nt	-12%	-12
